In the library only some 18% were active in any assay of this set; here they are far more common.
VDR inhibitor = Inhibitors of the vitamin D receptor (VDR): qHTS. Vitamin D3 receptor (Homo sapiens), P11473. Potency, µM, inactives show max response, negative = inhibition, hits mostly inhibitors. VDR-SRC2-3 peptide fluorescence polarization, 2 h. 400,000 compounds, 0.93% hits
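Signal is fluorescence polarization, reporting how far test compounds block the interaction of VDR with the SRC2-3 coregulator peptide after a 2 h room-temperature incubation.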
DT40 TDP1 no CPT = qHTS for Inhibitors of human tyrosyl-DNA phosphodiesterase 1 (TDP1): qHTS in cells in absence of CPT; AID 686978, 2013; 420,000 compounds, 15% hits; DT40 Tdp1-/- hTDP1 cells, no CPT, ATP luminescence, 48 h; Potency, µM (top dose mostly 46.2 µM), inactives show at the highest dose activity change, negative = growth inhibition, usual class: inhibitors; note: nearly all actives have a fitted effect of over 55% in size
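A cellular qHTS used chicken DT40 cells lacking endogenous Tdp1 but carrying stably transfected human TDP1. Compounds were applied without camptothecin, and cell growth kinetics were judged by ATP-dependent luminescence after ≥48 hr.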
TDP1 block = qHTS Assay for Inhibitors of Tyrosyl-DNA Phosphodiesterase (TDP1); AID 485290, 2010; 350,000 compounds, 0.28% hits; recombinant TDP1, AlphaScreen DNA substrate cleavage; Potency, µM (series often up to 130 µM), inactives show at the top dose activity change, negative = inhibition, hits mostly inhibitors; note: nearly all actives have a fitted effect of over 40% in size
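Signal: AlphaScreen proximity between streptavidin donor and anti-FITC acceptor beads on intact substrate. Reaction: Tdp1 1 nM, substrate 15 nM final, 5 min RT after 15 min compound preincubation.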
GCN5L2 inh = qHTS Assay for Inhibitors of GCN5L2 | Histone acetyltransferase KAT2A (Homo sapiens), Q92830 | GCN5L2 HAT assay, ThioGlo1 CoA-SH fluorescence | Potency, µM (highest dose often 58.9 µM), without a hit: at the top dose activity change, negative = inhibition, actives largely listed as inhibitors | 390,000 compounds, 0.21% hits
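Preincubate 20nM GCN5L2 with compound 15 min, RT → add 50uM ThioGlo1 + 75uM H3(1-25) + 70uM acetyl-CoA → read fluorescence 0 and 20 min. Primary qHTS; fluorescent artifacts likely.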
DT40 TDP1 CPT = qHTS for Inhibitors of human tyrosyl-DNA phosphodiesterase 1 (TDP1): qHTS in cells in presence of CPT. chicken DT40 Tdp1-/-;hTDP1 cells + 20 nM CPT, ATP luminescence, 48 h. AID 686979, 2013. Potency, µM (series often up to 46.2 µM), inactives show at the highest dose activity change, negative = growth inhibition, most hits filed as inhibitors. 420,000 compounds, 12% hits; note: nearly all actives have a fitted effect of over 55% in size
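Cell growth measured by CellTiter-Glo luminescence after a minimum 48 h, 37 C compound exposure with 20 nM CPT in Tdp1-knockout DT40 cells stably expressing hTDP1, seeded 400/well; qHTS titration format.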
PLK1 PBD block = qHTS for Inhibitors of PLK1-PDB (polo-like kinase 1 - polo-box domain): Primary Screen | Serine/threonine-protein kinase PLK1 (Homo sapiens), P53350 | Plk1 PBD binding of FITC phosphopeptide, fluorescence polarization | Potency, µM, for the others: max response, negative = inhibition, most hits filed as inhibitors | 360,000 compounds, 2.8% hits | AID 720504, 2013; note: series mostly up to about 57 µM; nearly all actives have a fitted effect of over 65% in size
Numbers without * were called inactive; ? = inconclusive; / = no result shown; ! = not active in a repeat; [ ] = remark or other dose. Calls come from the whole dose curve; as a rule, active = well fitted curve in the direction sought with a large enough effect; inconclusive = small, poorly fitted or top-dose-only effect, or another doubt; inactive = no such curve, though single readings can be large; an effect the other way counts as inactive or inconclusive. % is set by controls: 0 for no effect and ±100 for the full control effect; potency is the fitted concentration of half-maximal effect.

SMILES | VDR inhibitor | DT40 TDP1 no CPT | TDP1 block | GCN5L2 inh | DT40 TDP1 CPT | PLK1 PBD block
Cc1ccc(C2(C(F)(F)F)NC(=O)N3CCN=C3S2)cc1 (centres undefined) | 15% | ? | 0% | 29% | 21µM* | -10%
Cc1nn(-c2ccc3nnc(C)n3n2)c(C)c1CCC(=O)Nc1ccc(OC(F)(F)F)cc1 | -9% | 23µM* | 7% | 15% | 12µM* | /
O=C(Nc1cccc(F)c1)N1CCC2(CCNCC2)CC1 | ? | ? | / | -14% | -26% | /
COc1ccc(N2CCN(C(=S)NCc3ccccc3)CC2)cc1 | 6% | ? | 7% | -7% | -13% | 1%
COCCCNC(=O)c1ccc(Cn2c(=O)c3ccccc3n(Cc3ccccc3C)c2=O)cc1 | -3% | ? | 0% | 1% | ? | 0%
COc1cccc(C(NC(C)=O)c2nc(-c3cccc(C#N)c3)cs2)c1 (centres undefined) | / | ? | / | / | 29µM* | -7%
COc1cccc(N2CCN(c3c(C#N)c(C(F)(F)F)nn3C)CC2)c1 | 0% | 8.2µM* | 5% | 2% | 23µM* | 4%
COc1ccc(C2CC(=O)c3cc(-c4nc(-c5cccc([N+](=O)[O-])c5)cs4)c(=O)n(-c4ccc(OC)cc4)c3C2)cc1 (centres undefined) | -12% | 7% | -1% | 1% | -2% | /
CC[C@]1(O)C[C@@H]2CN(CCc3c([nH]c4ccccc34)[C@](C(=O)OC)(c3cc4c(cc3OC)N(C=O)[C@H]3[C@@](O)(C(=O)OC)[C@H](C(=O)OC)[C@@]5(CC)C=CCN6CC[C@]43[C@H]65)C2)C1 | -6% | 0.019µM* | 13%[56.1 µM] | -3% | 0.027µM* | /
CCc1ccccc1NC(=O)c1nnn(CC(=O)Nc2cccc(C)c2)c1N | -1% | -12% | 2% | -6% | -3% | -8%
CCCSC(=S)c1c(C)[nH]n(-c2ccccc2)c1=O | -13% | 16µM* | 8% | 1% | 21µM* | -20%
COc1ccc2c(c1)CCCN2C(N)=Nc1ccc(Cl)cc1 | 2% | 23µM* | / | -4% | ? | -4%
COc1ccc(OCC(=O)Nc2ccc(NC(=O)c3ccccc3Cl)c(OC)c2)cc1 | 11% | 2% | 3% | -9% | -13% | 5%
CCCCNC(=S)N1CCN(c2nc3ccccc3s2)CC1 | ? | ? | -5% | -5% | ? | -7%
CCCN(C(=O)Cn1ncc2c1-c1ccccc1OC2)c1cccc(C)c1 | -4% | 16µM* | 3% | 2% | ? | /
CCc1nc(N2CCN(C(C)=O)CC2)c2c3c(sc2n1)CC(C(C)(C)C)CC3 (centres undefined) | -28% | 12µM* | / | 0% | ? | 3%
Cc1ccc(C)c(N2CCN(C(=O)CCc3c(C)nn(-c4ccc(N5CCCC5)nn4)c3C)CC2)c1 | -2% | ? | 10% | -5% | ? | /
CCN(CC)c1ccc2c(c1)OC(N)=C(C#N)C2c1cccnc1 (centres undefined) | -20% | 0.037µM* | 4% | -6% | 0.021µM* | 35%
Cc1nn(-c2cccc(Cl)c2)c2nc(-c3cccnc3)cc(C(F)(F)F)c12 | 14% | -14% | 0% | -2% | 2% | /
Cc1cc(C)cc(C(=O)NC(CC(N)=O)c2ccc(NC3CCCCCC3)c([N+](=O)[O-])c2)c1 (centres undefined) | -2% | ? | 5% | -24% | ? | -5%
O=[N+]([O-])c1nccn1CC(O)CO (centres undefined) | / | 0% | / | / | -14% | -12%
CC(C)C1C(c2ccccc2)NC(c2ccccc2)CC1(O)c1ccc(F)cc1 (centres undefined) | -3% | 15µM* | / | -5% | ? | 2%
COc1ccccc1OCC(=O)N1CCN(C(=O)COc2ccccc2OC)CC1 | 6% | 6% | / | -2% | 8% | -17%
Cc1ccc(C)c(SC2=NS(=O)(=O)c3ccccc32)c1 | / | / | 1% | / | / | /
O=S(=O)(c1ccc(Cl)cc1)c1nc(-c2ccccc2Br)oc1N1CCOCC1 | -5% | 23µM* | 1%[2.28 µM] | -12% | 18µM* | /
SMILES | VDR inhibitor | DT40 TDP1 no CPT | TDP1 block | GCN5L2 inh | DT40 TDP1 CPT | PLK1 PBD block
O=[N+]([O-])c1ccccc1/C=C/C=N/Nc1nc(N2CCCCC2)nc(N2CCCCC2)n1 | ? | ? | 7% | -10% | -29% | 27µM*
CCCN1CCN(C(=S)NCc2ccc(Cl)cc2)CC1 | -2% | 0% | 4% | 2% | -17% | -8%
OC1(c2ccc(Cl)cc2)CCN(Cc2cn[nH]c2-c2ccc(F)cc2)CC1 | 0% | 4.1µM* | 0% | -4% | 13µM* | 5%
COc1ccc(CNC(=O)c2cccc(N3CCCS3(=O)=O)c2)cc1OC | -16% | 7.3µM* | 1% | -2% | 10µM* | /
O=C(Nc1nc(=O)c2ccccc2s1)c1ccc(F)cc1 | 71µM* | -5% | / | -3% | -28% | -2%
Cc1ccccc1OCCSc1nc(C)c(Cc2ccccc2)c(=O)[nH]1 | 29% | -20% | 2% | 2% | ? | /
Cc1ccc(N2CCN(C(=O)Nc3cn(CC(C)C)c(=O)c4ccccc34)CC2)c(C)c1 | 7% | 10µM* | 4% | 4% | 10µM* | /
Cc1ccccc1NC(=O)c1ccc(F)c(S(=O)(=O)N2CCc3ccccc3C2)c1 | -6% | ? | 8% | 3% | -4% | /
COC(=O)Oc1nsnc1N1CCOCC1 | -91% | ? | 0% | -22% | 23µM* | 2.7µM*
O=S(=O)(Nc1nc2ccccc2nc1Nc1ccc2c(c1)OCO2)c1ccc(F)cc1 | -8% | 13µM* | 3% | -3% | 18µM* | ?
CC(C)(C)CC(C)(C)N=C1Nc2cc(Cl)c(Cl)cc2N[C@]12C[C@H]1CCCC(=O)N3CC[C@@H](C2)[C@@H]13 | / | 11µM* | / | / | ? | /
COc1ccccc1CNC(=O)C[C@H]1CC[C@@H]2[C@H](COC[C@H](O)CN2Cc2ccc3c(c2)OCO3)O1 | / | ? | / | / | ? | -5%
O=C(NCc1ccc(Cl)cc1)C1CCN(S(=O)(=O)c2ccc(F)cc2)CC1 | -3% | 18µM*! | 5% | -2% | 3.7µM* | -14%
CC1CCc2cc(F)ccc2N1C(=O)CSc1nnc2c3ccccc3n(C)c2n1 (centres undefined) | 9% | 21µM* | -3% | -6% | 18µM* | -21%
CCc1nnc(NCC(=O)N2CCc3ccccc32)s1 | -13% | ? | 2% | -5% | ? | 24µM*
